Screening results: PubChem, several laboratories
Mcl1 Noxa PPI = Mcl-1/Noxa interaction inhibition; 220,000 tested, 1.5% active; TR-FRET Mcl-1/Noxa peptide binding, 2 h; AID 1022; inhibition, % at 21.7 µM;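 active means compounds that cut the protein-peptide binding signal by more than 50% relative to plate controls in a single-dose test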;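 further: His-tagged Mcl-1 with rhodamine Noxa BH3 peptide and terbium anti-His antibody; 0% = Mcl-1 plus Noxa peptide wells and 100% = peptide-only wells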
Target sequence (Q07820 whole entry, looked up): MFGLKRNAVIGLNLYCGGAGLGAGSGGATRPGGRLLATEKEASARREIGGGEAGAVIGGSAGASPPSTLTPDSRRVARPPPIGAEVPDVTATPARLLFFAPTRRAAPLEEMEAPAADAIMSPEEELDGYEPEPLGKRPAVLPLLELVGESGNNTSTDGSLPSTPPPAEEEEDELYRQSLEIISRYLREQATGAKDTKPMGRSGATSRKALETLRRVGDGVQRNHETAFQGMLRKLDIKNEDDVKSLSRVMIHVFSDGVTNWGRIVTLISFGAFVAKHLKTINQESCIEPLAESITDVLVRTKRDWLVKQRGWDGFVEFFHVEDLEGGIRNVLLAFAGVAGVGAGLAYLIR
Mcl-1 Bim block = inhibitors of Bim-Mcl-1 interaction, human. 190,000 tested, 0.1% active. inhibition, % at 10 µM. Q07820. Bead-based flow cytometry, Bim peptide-Mcl-1 binding; in the data active means inhibition above about 40%;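 further: 0% = no compound tracer wells and 100% = peptide blocker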
Pf gametocyte = P. falciparum stage V gametocyte viability inhibition. AID 743093. inhibition, % at 10.9 µM. P. falciparum stage V gametocytes, ATP luminescence, 24 h. 150,000 tested, 0.065% active;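 active means inhibition above the mean plus 3 SD of compounds within the control limits, set per campaign, cut at about 38% in these data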;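 further: 0% = DMSO wells and 100% = medium only without gametocytes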
Mcl1-Bid inh = Mcl-1/Bid interaction inhibition; inhibition, % at 21.7 µM; 220,000 tested, 0.97% active; Q07820; AID 1021; TR-FRET Mcl-1/Bid-Dy647 peptide binding, 1536-well;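 active means compounds that cut the binding signal by more than half at the single screening dose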;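 further: His-tagged Mcl-1 with europium anti-His antibody binding Bid BH3 peptide; 0% = Mcl-1 plus peptide wells and 100% = peptide-only wells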
14-3-3 Bad inh = disrupts binding of bovine 14-3-3 zeta to phospho-Bad peptide. TR-FRET 14-3-3zeta/Dy647-pBad peptide displacement, 1 h. AID 781. 220,000 tested, 0.71% active. inhibition, % at 21.7 µM;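 active means inhibition above about 70%, limit read from the data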;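 further: 0% = full 14-3-3 plus peptide FRET controls and 100% = background without 14-3-3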
Target sequence (P63103 whole entry, looked up): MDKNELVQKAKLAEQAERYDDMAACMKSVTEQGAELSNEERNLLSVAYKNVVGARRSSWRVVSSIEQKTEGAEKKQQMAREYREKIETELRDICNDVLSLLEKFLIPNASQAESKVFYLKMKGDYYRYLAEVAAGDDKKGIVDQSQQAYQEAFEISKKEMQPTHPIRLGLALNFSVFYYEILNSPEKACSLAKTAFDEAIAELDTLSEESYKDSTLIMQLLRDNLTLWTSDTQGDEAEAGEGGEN
eIF4E-4G inh = inhibitors of eIF4E and eIF4G interaction in translation initiation; P63073+Q04637; TR-FRET eIF4E-eIF4GI(517-606) binding, 2 h; inhibition, % at 21.7 µM; 220,000 tested, 0.37% active;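 active means inhibition above about 30%, limit read from the data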;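 further: 0% = full FRET control wells and 100% = background wells lacking eIF4GI fragment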
* hit, by the source's call; . = no result shown; [ ] = remark or other dose. Rows were chosen to be rich in hits. Some 2.7% of all compounds tested hit in one or more screens of this group.

SMILES	Mcl1 Noxa PPI	Mcl-1 Bim block	Pf gametocyte	Mcl1-Bid inh	14-3-3 Bad inh	eIF4E-4G inh
O=C(CN1CCOCC1)N/N=C/c1cccc2ccccc12	.	.	-7	.	.	.
COC(=O)c1ccc(Sc2ccccn2)c([N+](=O)[O-])c1	-2	-5	-18	55*	-8	0
O=C(CSc1cccc[n+]1[O-])Nc1cc2c(cc1Cl)C(=O)c1ccccc1C2=O	85*	0	6	81*	99*[fluorescence artefact?]	26
O=C(CO/N=C/c1ccccc1)Nc1c(F)c(F)c(F)c(F)c1F	9	0	12	3	-6	-2
COc1ccc(N2CSC3=C(C#N)C(c4cccs4)CC(=O)N3C2)cc1 (configuration not stated)	25	-3	-6	-43	65	47*[fluorescence artefact?]
CCCn1c(SCc2ccon2)nc2ccccc2c1=O	-1	-14	.	1	-1	1
Cc1cc(C(=O)COC(=O)c2cccnc2Cl)c(C)n1-c1c(C)n(C)n(-c2ccccc2)c1=O	8	-4	5	-24	-2	2
COc1ccccc1C(=O)N1CCN(C2CCN(Cc3ccccc3)CC2)CC1	32	-8	9	48	84*	-6
CCn1cc(C(=O)Nc2ccc(C)cc2[N+](=O)[O-])c(C)n1	.	.	9	.	.	.
N=C1S/C(=C\c2ccccc2)C(=O)N1c1ccc(F)cc1	13	-14	11	-56	5	-3
Cc1ccc2c(c1)c1cccc3c1n2CCN3CCC(N)=O	67*	4	.	-71	32	7
COc1ccc(N2Cc3cccc(C(=O)N4CCN(C(=O)c5ccco5)CC4)c3C2=O)cc1	74*	2	.	-26	3	14
COc1ccc(CCNC(=O)COC(=O)Cc2cccc3ccccc23)cc1	83*	-6	3	-5	9	1
COc1cccc(/C=C2/SC(=O)N(C)C2=O)c1OCc1ccc(C(=O)O)cc1	3	67*	7	-19	-7	1
C/C(=N\NC(=O)c1ccc2c(c1)OCO2)c1ccc(O)cc1	6	.	-6	-15	-1	-8
COc1ccc(C(=O)N2CCN(C3CCN(Cc4ccccc4)CC3)CC2)cc1OC	23	1	.	58*	58	-10
Cc1nc(NCCc2cnc[nH]2)c2oc3ccccc3c2n1	.	0	30	.	.	.
NC(=O)[C@@H]1[C@@H]2C(=O)N(c3ccc(F)cc3)C(=O)[C@@H]2[C@H]2C=Cc3ccccc3N21	13	.	13	25	1	3
O=C(COC(=O)c1cccs1)Nc1ccccc1[N+](=O)[O-]	-2	0	5	-30	-5	0
CCOc1c(Cl)cc(CNc2ccc(N3CCCC3)cc2)cc1OC	88*	9	4	-19	-3	6
O=C(c1ccc([N+](=O)[O-])cc1)N1CCC(Cc2ccccc2)CC1	8	0	-23	5	-1	-7
O=C1CCC(C(=O)NCCN2C(=O)S/C(=C\c3cccnc3)C2=O)=NN1	16	-4	.	-9	2	1
Cc1cc(C(=O)O)cc(Br)c1N	2	1	-62	-12	0	1
Cc1ccc(C(=O)NCCCn2ccnc2)o1	42	-2	.	62*	0	4
Cc1ccccc1C(=O)Nc1ccc(C(=O)N/N=C/c2ccc(O)c(Br)c2)cc1	58*	1	-11	-32	-6	3
SMILES	Mcl1 Noxa PPI	Mcl-1 Bim block	Pf gametocyte	Mcl1-Bid inh	14-3-3 Bad inh	eIF4E-4G inh
COc1cccc(C(=O)N(Cc2ccccc2)Cc2cc3cc4c(cc3[nH]c2=O)OCCO4)c1	10	-1	7	-17	6	3
COC(=O)CCN(C(=O)c1cccc(OC(C)=O)c1)c1ccccn1	0	-4	.	52*	-14	-15
Cc1cc(NC(=O)CN2C(=O)NC3(CCC(C)CC3)C2=O)no1 (configuration not stated)	22	-5	.	9	-3	1
COC(=O)/C(=C/c1cn(C(C)=O)c2ccccc12)[N+](=O)[O-]	61*	.	10	-8	-3	2
CCOc1ccc2nc(SCC(=O)Nc3ccc4c(c3)OCO4)sc2c1	2	9	-4	-1	-13	-4
O=C1CCCC(O)=C1C(C#Cc1ccccc1)C1=C(O)CCCC1=O	52*	0	.	-4	4	42*[fluorescence artefact?]
COc1ccccc1NC(=O)c1sc2ncn(Cc3ccc(C)cc3)c(=O)c2c1C	14	-3	.	74*	34	-43
O=C(N[C@@H](Cc1ccccc1)C(=O)O)c1ccncc1	25	-1	.	94*	7	1
COCCn1nnnc1C(C(C)C)N1CCC(Cc2ccccc2)CC1 (configuration not stated)	19	3	.	6	84*	11
Cc1nc(-c2ccccc2)nn1-c1ccc([N+](=O)[O-])cc1	.	.	-24	.	.	.
Cc1c(-c2ncn[nH]2)sc(C#N)c1-c1ccccc1	10	-4	-10	-2	-4	-2
Fc1ccc(C2CCCN2Cc2nc(Cc3ccccc3)no2)cc1 (configuration not stated)	-1	-1	5	-15	-9	60*
CC(=O)/C(C#N)=C1\NC(=O)C(Cc2ccc(C)c(Cl)c2)S1 (configuration not stated)	-4	.	-24	8	1	4
COc1ccc(NC(C)C(=O)Nc2ccc(C#N)cc2)cc1Cl (configuration not stated)	92*	0	-2	89*	-1	31*
COC(=O)c1ccc(C2Nc3cccc4cccc(c34)N2)cc1	40	1	5	-31	-11	-2
O=C(NNC(=O)C1CCCN(S(=O)(=O)c2ccc3ccccc3c2)C1)C1CC1 (configuration not stated)	12	-2	-14	-5	-10	-4
COc1ccc(C(=O)Nc2ncc3c(n2)CC(c2ccco2)CC3=O)cc1 (configuration not stated)	52*	1	.	-25	-11	-1
CN(Cc1ccccc1)C(=O)c1[nH]cnc1C(=O)NC1CCN(C(=O)OC(C)(C)C)CC1	.	.	-21	.	.	.
COc1ccc(CN2CCN(C(=O)c3cccnc3)CC2)cc1Br	2	-3	.	45	60	0
O=C(Cc1ccc([N+](=O)[O-])cc1)Nc1cc(C(F)(F)F)cc(C(F)(F)F)c1	-15	.	0	-1	-9	-2
O=C(O)CNc1nc(-c2ccccc2)nc2c1oc1ccccc12	0	.	12	-16	1	-1
O=C1COc2ccc(C(=O)/C=C/c3ccccc3)cc2N1	8	-5	0	-5	0	2
CC(=O)Nc1ccc2cc3ccc(NC(C)=O)cc3nc2c1	59*	.	.	1	6	11
